This is a sample that favours compounds with a hit; in the whole collection about 1.6% have one here.
OPRM1-OPRD1 ag: agonists of OPRM1-OPRD1 heterodimerization, primary screen, cell-based, luminescence; Mu-type opioid receptor (Homo sapiens) + Delta-type opioid receptor (Homo sapiens), …; cells; activation, % at 9.3 µM; actives 0.3% (n = 340,000); AID 504326, 2011; in the data active = activation above about 18%;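 also: 0% = vehicle-treated cells and 100% = reference agonist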
HTR5A inv ctr: HTR5A inverse agonists in luminescence cell assay, primary screen, counter-screen for OPRM1-OPRD1 heterodimer inverse agonist project, full-deck HTS; 5-hydroxytryptamine receptor 5A (Homo sapiens), P47898; HTR5A cell line, inverse agonism; inhibition, % at 9.3 µM; actives 0.083% (n = 340,000); AID 504634, 2011; in the data active = inhibition mostly above about 23%, no sharp cut-off; inactive = mostly below about 18%;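 also: 0% = cells with DMSO and 100% = no-cell wells with DMSO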
Target sequence (P47898 whole entry, looked up): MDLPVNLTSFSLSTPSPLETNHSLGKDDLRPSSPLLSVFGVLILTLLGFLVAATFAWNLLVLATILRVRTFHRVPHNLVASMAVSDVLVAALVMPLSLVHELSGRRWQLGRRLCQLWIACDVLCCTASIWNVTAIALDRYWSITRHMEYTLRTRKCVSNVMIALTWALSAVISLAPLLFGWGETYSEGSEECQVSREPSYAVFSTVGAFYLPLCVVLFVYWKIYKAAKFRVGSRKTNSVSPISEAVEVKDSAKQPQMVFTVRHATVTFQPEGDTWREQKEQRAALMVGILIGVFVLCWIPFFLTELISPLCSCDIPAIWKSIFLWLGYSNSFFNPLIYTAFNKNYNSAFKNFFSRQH
HTR5A ag: HTR5A agonists in luminescence cell assay, primary screen, counter-screen for OPRM1-OPRD1 heterodimer agonist project, full-deck HTS | 5-hydroxytryptamine receptor 5A (Homo sapiens), P47898 | cell-based | activation, % at 9.3 µM | actives 0.61% (n = 340,000) | AID 504692, 2011; in the data active = activation mostly above about 9.5%, no sharp cut-off; inactive = mostly below about 7.6%;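 also: 0% = cells with vehicle only and 100% = reference agonist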
HTR2A ag: mouse Htr2a agonists via beta-arrestin recruitment, primary screen, cell-based, luminescence; 5-hydroxytryptamine receptor 2A (Mus musculus), P35363; CHO-K1 mHTR2A beta-arrestin complementation; percent of 30 µM serotonin response; activation, % at 7.6 µM; actives 0.66% (n = 360,000);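 active = activation above a run cutoff, the mean activation of all tested compounds plus 3 SD, cut at about 14% in these data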;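 also: 0% = plate median of compound wells and 100% = 30 µM serotonin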
MOR-DOR inv ag: inverse agonists of MOR-DOR heterodimerization, primary screen, cell-based, luminescence; Mu-type opioid receptor (Homo sapiens) + Delta-type opioid receptor (Homo sapiens), …; cell-based MOR-DOR heterodimer luminescence, inverse agonism; inhibition, % at 9.3 µM; actives 0.21% (n = 340,000); in the data active = inhibition above about 22%, passing the limit was not always enough;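 also: 0% = cells with DMSO and 100% = wells without cells with DMSO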
MOR-DOR inv conf: inverse agonists of MOR-DOR heterodimerization, confirmation, cell-based, luminescence | shares compounds with MOR-DOR inv ag | cells expressing OPRM1/OPRD1 heterodimer | inhibition, % at 9.3 µM | actives 20% (n = 580) | AID 504900, 2011; in the data active = inhibition above about 32%;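 also: 0% = cells with DMSO and 100% = wells lacking cells with DMSO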
HTR5A inv ctr2: HTR5A inverse agonists, counter-screen for OPRM1-OPRD1 inverse agonist project, cell-based, luminescence. shares compounds with MOR-DOR inv ag. HTR5A-expressing cells, inverse agonism. inhibition, % at 9.3 µM. 580 tested, under 10 active. AID 504914, 2011; call rule not given here;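 also: 0% = cells with DMSO and 100% = no-cell wells with DMSO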
* hit, by the source's call; i = inactive; / = no result shown.

SMILES	OPRM1-OPRD1 ag	HTR5A inv ctr	HTR5A ag	HTR2A ag	MOR-DOR inv ag	MOR-DOR inv conf	HTR5A inv ctr2
S=C(Nc1ccccc1)Nc1nccs1	-7	-8	2	13	33*	5	2
CC(C)NCC(O)c1ccc(O)c(O)c1 (stereo not drawn)	2	14	3	1	-11	/	/
CC(=O)NC(c1ccc(Cl)cc1)c1c(O)ccc2ccc(O)cc12 (stereo not drawn)	-7	10	-4	-2	33*	-18	2
COc1ccc(OC)c(NC(=O)C2CC(=O)N(c3ccccc3)C2)c1 (stereo not drawn)	-1	6	-2	5	7	/	/
COc1ccc(NC(=O)c2cc(-c3ccccn3)nc3c(C)cc(C)cc23)c(C)c1	7	1	0	0	-25	/	/
Cc1csc(Cn2c(CN(C)C)nc3ccccc3c2=O)n1	-1	5	-1	-1	8	/	/
Cc1ccc(NC(=O)C2CCC(=O)N2C(=O)OCc2ccccc2)cc1 (stereo not drawn)	-1	8	-3	-6	9	/	/
CC1CCN(CCCNC(=O)c2cc3c(s2)-c2ccccc2OC3)CC1	1	-5	1	-6	-7	/	/
CCN(CC)C(=O)CN1C(=O)C(=O)c2ccccc21	-8	3	-1	5	38*	14	8
Cn1c(SSc2ccc(-c3cccnc3)n2C)ccc1-c1cccnc1	-8	-1	0	-1	41*	30	13
COC(=O)C1=C(C)NC(C)=C(C(=O)OCC2CCCO2)C1c1cccc(Br)c1 (stereo not drawn)	0	4	1	-2	2	/	/
Cc1ccc(S(=O)(=O)/N=C2\C=C(NS(=O)(=O)c3ccccc3)C(=O)c3ccccc32)c(C)c1	-6	22	-6	8	30*	-7	-6
Cc1ccc(N2CC(C(=O)OCC(=O)c3ccc(C)c([N+](=O)[O-])c3)CC2=O)cc1 (stereo not drawn)	-10	20	-7	-2	52*	15	17
COc1ccc(C2=NN(CN3C(=O)C(=O)c4ccccc43)C(c3ccc(OC)cc3)C2)cc1 (stereo not drawn)	-6	27	-9	-3	44*	i	1
Cc1ccc2c(c1)N(CC(=O)NC1CCCCC1)C(=O)c1cccnc1O2	-3	-3	1	-6	13	/	/
Cc1ccc(C(=O)COC(=O)c2ccncc2)cc1[N+](=O)[O-]	-9	20	-3	-1	49*	29	15
O=C(CSc1nc2nc3c(cc2c(=O)n1-c1ccccc1)CCCC3)Nc1ccccc1	-2	-13	4	-2	14	/	/
CC(=O)Nc1ccc(NC(=O)CCC(=O)OCC(=O)c2ccc(C)c([N+](=O)[O-])c2)cc1	-11	21*	-8	-1	57*	36*	1
O=C(CCc1ccccc1)OCC(=O)c1cccc([N+](=O)[O-])c1	-11	50	0	7	54*	31*	20
N#CC1(Nc2ccccc2)C(=O)Nc2ccccc21 (stereo not drawn)	-10	28	-8	-1	57*	-439	7
Cc1ccccc1NC(=S)NNc1ncc(C(F)(F)F)cc1Cl	-8	26	-7	-4	46*	33*	15
CC1CCN(C(=O)CN2C(=O)C(=O)c3ccccc32)CC1	-5	1	0	4	29*	13	5
CC(=O)NC1C(=O)Nc2c1cccc2C(F)(F)F (stereo not drawn)	-7	-5	3	-4	30*	14	-18
CS(=O)(=O)Nc1cccc(C(=O)CC2(O)C(=O)Nc3ccc(Br)cc32)c1 (stereo not drawn)	-7	-8	3	5	35*	4	2
Nc1nonc1-n1nnc(C(=O)N/N=C/c2ccc(Br)cc2)c1-c1ccc2c(c1)OCO2	0	-23	2	5	0	/	/
SMILES	OPRM1-OPRD1 ag	HTR5A inv ctr	HTR5A ag	HTR2A ag	MOR-DOR inv ag	MOR-DOR inv conf	HTR5A inv ctr2
Cc1ccc(OCCC(=O)OCC(=O)N2c3ccccc3CC2C)cc1 (stereo not drawn)	2	-18	5	1	-11	/	/
Cc1cc(C)c(N=C2C(=O)Nc3ccccc32)c(C)c1	-9	19	-5	0	48*	-37	-32
Cc1cccc(C)c1N=C1C(=O)Nc2ccccc21	-9	28	-7	-3	46*	-26	-3
CC1(C)CC(CC(=O)NC(=S)Nc2ccc([N+](=O)[O-])cc2)C(=O)O1 (stereo not drawn)	-6	2	-6	-4	35*	-259	-4
Cc1nn(CCC(=O)NNC(=S)Nc2ccccc2)c(C)c1Br	-6	23	1	-26	30*	-156	-10
CC1CCCCC1NC(=O)Cc1ccc(S(=O)(=O)N2CCOCC2)s1 (stereo not drawn)	0	-2	1	0	-2	/	/
O=C(NCc1cccs1)C1CCCN1C(=O)Nc1ccc(F)cc1 (stereo not drawn)	-3	-6	-2	-1	18	/	/
CC1CC(=O)Nc2ccccc2N1S(=O)(=O)c1ccc(Cl)cc1 (stereo not drawn)	-1	-19	4	7	4	/	/
CSc1ccccc1NC(=O)Nc1cccc2ccccc12	2	-2	1	6	-9	/	/
O=C1c2ccccc2-c2nccnc21	-14	39*	-5	-5	80*	87*	11
C#CC(CC)(CC)NC(=O)c1cc(S(=O)(=O)N2CCCCC2)ccc1N1CCOCC1	-2	-8	3	3	10	/	/
O=C(CN1C(=O)C2CC=CCC2C1=O)Nc1ccc(S(=O)(=O)NC2=NCCCCC2)cc1 (stereo not drawn)	-1	-32	0	0	5	/	/
CC1=Nn2c(nnc2-c2ccc(F)cc2)SC1	-1	8	-1	2	5	/	/
CCCCC(CC)CNC(=O)C1CCCN(S(=O)(=O)c2cnc[nH]2)C1 (stereo not drawn)	0	-8	3	-5	-1	/	/
CC(C)(C)c1ccc(S(=O)(=O)/N=C2\C=C(NS(=O)(=O)c3ccccc3)C(=O)c3ccccc32)cc1	-6	14	-6	7	32*	-25	-79
CN(C1=C(NC(=O)c2ccc(Cl)cc2)C(=O)c2ccccc2C1=O)c1ccccc1	-6	19	-2	-2	39*	-19	-9

From PubChem
